In the antibiotic and cytotoxicity screens of Wong et al. (2023):
In all, about 39,000 compounds went through this assay and about 1,500 (3.8%) were called active. For the sample, actives were picked, then their nearest neighbours and some compounds at random.

Tested on: HSkMC (human skeletal muscle cells)
Experiment: cytotoxicity call (relative viability < 0.9)
Settings: 10 µM

SMILES	cytotoxicity call
C[C@@H]1CCCCO[C@H](CN(C)S(=O)(=O)c2cccs2)[C@@H](C)CN([C@H](C)CO)C(=O)c2cc(NC(=O)Nc3ccc(C(F)(F)F)cc3)ccc2O1	inactive
COc1ccc(S(=O)(=O)Nc2ccc3c(c2)C(=O)N([C@@H](C)CO)C[C@H](C)[C@H](CN(C)C(=O)c2ccccc2)OCCCC[C@@H](C)O3)cc1	inactive
CC(/C=C/C(=O)NO)=C\c1cccc(OC[C@@H]2[C@H]3C[C@H]4c5[nH]c6ccccc6c5CCN4C[C@@H]3CC[C@@H]2O)c1	inactive
C[C@@H]1CN([C@@H](C)CO)C(=O)c2cc(NC(=O)Nc3ccc4c(c3)OCO4)ccc2O[C@@H]1CN(C)Cc1ccc(C(F)(F)F)cc1	inactive
COCC#Cc1ccc2c(c1)O[C@@H](CN(C)C(=O)CN(C)C)[C@H](C)CN([C@@H](C)CO)S2(=O)=O	inactive
COc1ccc(S(=O)(=O)N(C)C[C@@H]2Oc3ccc(NC(=O)Nc4cc(Cl)cc(Cl)c4)cc3CC(=O)N([C@@H](C)CO)C[C@@H]2C)cc1Cl	active
C[C@@H]1CN([C@H](C)CO)C(=O)c2c(c3ccccc3n2C)-c2ccccc2CO[C@H]1CN(C)S(=O)(=O)c1ccc(C(F)(F)F)cc1	active
C[C@@H]1CN([C@@H](C)CO)C(=O)c2cc(NC(=O)Nc3cccc4ccccc34)ccc2O[C@@H](C)CCCCO[C@H]1CN(C)CC1CCCCC1	active
COc1ccc(CN(C)C[C@@H]2OCCCC[C@H](C)Oc3ccc(NC(=O)Nc4ccc(F)cc4)cc3C(=O)N([C@@H](C)CO)C[C@@H]2C)cc1	inactive
COc1ccc(CN(C)C[C@H]2Oc3ccc(NC(=O)Nc4ccc(C(F)(F)F)cc4)cc3CC(=O)N([C@@H](C)CO)C[C@@H]2C)cc1	inactive
CC(C)NC(=O)N(C)C[C@@H]1Oc2ccc(NS(=O)(=O)c3cn(C)cn3)cc2CC(=O)N([C@@H](C)CO)C[C@@H]1C	inactive
CN1C[C@@H](N)CC1=O	inactive
Cc1cc(CO)c(O)c(CO)c1	inactive
C[C@H](CO)N1C[C@H](C)[C@@H](CN(C)C(=O)Cc2ccccc2)Oc2ncc(C#CC3(O)CCCC3)cc2C1=O	inactive
C[C@@H]1CN([C@H](C)CO)S(=O)(=O)c2ccc(C#Cc3ccccn3)cc2O[C@H]1CN(C)Cc1ccccc1	inactive
COc1ccc(S(=O)(=O)Nc2ccc3c(c2)C(=O)N([C@H](C)CO)C[C@H](C)[C@@H](CN(C)Cc2ccc(C(=O)O)cc2)OCCCC[C@H](C)O3)cc1	inactive
C[C@@H]1CN([C@@H](C)CO)C(=O)c2cc(NC(=O)Nc3ccc(C(F)(F)F)cc3)ccc2O[C@@H]1CN(C)S(=O)(=O)c1ccc(F)cc1	inactive
C[C@@H]1CCCCO[C@H](CN(C)Cc2ccncc2)[C@@H](C)CN([C@@H](C)CO)C(=O)c2cc(NC(=O)Nc3cccc4ccccc34)ccc2O1	inactive
COc1ccc2c3c([nH]c2c1)[C@@H](CO)N(C[C@]13CCN(CC1)CC1CCCCC1)C(=O)Nc1c(noc1C)C	inactive
COc1ccc(CN(C)C[C@@H]2OCCCC[C@H](C)Oc3ccc(NC(=O)Nc4cccc5ccccc45)cc3C(=O)N([C@@H](C)CO)C[C@H]2C)cc1	active
C[C@H](CO)N1C[C@H](C)[C@H](CN(C)S(=O)(=O)c2cn(C)cn2)Oc2ncc(C3=CCCC3)cc2C1=O	inactive
C[C@H](CO)N1C[C@H](C)[C@H](CN(C)Cc2ccc(-c3ccccc3)cc2)Oc2ccc(NC(=O)Nc3ccccc3)cc2C1=O	inactive
C[C@H](CO)N1C[C@H](C)[C@H](CN(C)S(C)(=O)=O)Oc2ccc(NC(=O)CCN3CCOCC3)cc2C1=O	inactive
CCC1(O)C(=O)OCc2c1cc1n(c2=O)Cc2cc3cc(O)ccc3nc2-1 (centres undefined)	inactive
C[C@@H]1CN([C@H](C)CO)C(=O)c2cc(Br)cnc2O[C@H]1CN(C)S(=O)(=O)c1ccc(F)cc1	inactive

SMILES	cytotoxicity call
C[C@H]1CN([C@@H](C)CO)C(=O)Cc2cc(NC(=O)Nc3cccc4ccccc34)ccc2O[C@@H]1CN(C)Cc1ccc(C(=O)O)cc1	inactive
O=C1CN(S(=O)(=O)Cc2ccccc2)C[C@H]2[C@H](c3ccc(C#Cc4cccc(F)c4)cc3)[C@H](CO)N12	active
COc1cccc(S(=O)(=O)N(C)C[C@H]2Oc3ncc(C#CC(C)C)cc3C(=O)N([C@H](C)CO)C[C@H]2C)c1	inactive
COc1ccc(Oc2cc(NCCC(F)(F)F)c3ncc(-c4ccc(C(=O)NC5CC5)c(C)c4)n3n2)c(F)c1F	active
C[C@H]1CN([C@@H](C)CO)S(=O)(=O)c2ccc(C#CC3(O)CCCC3)cc2O[C@@H]1CN(C)C(=O)Cc1ccncc1	inactive
C[C@@H]1CN([C@H](C)CO)C(=O)c2cccc(NC(=O)c3ccc(-c4nccs4)cc3)c2O[C@H]1CN(C)Cc1ccc(Oc2ccccc2)cc1	inactive
COc1cccc(S(=O)(=O)Nc2ccc3c(c2)[C@H]2C[C@H](CC(=O)NCCc4ccccc4)O[C@@H](CO)[C@H]2O3)c1	inactive
C[C@@H]1CN([C@H](C)CO)C(=O)c2cc(NC(=O)Cn3cnnn3)ccc2O[C@H]1CN(C)C(=O)Nc1ccc2c(c1)OCO2	inactive
C[C@@H]1CN([C@H](C)CO)C(=O)c2cccc(NC(=O)c3ccc(-c4nccs4)cc3)c2O[C@@H]1CN(C)Cc1ccc(C(F)(F)F)cc1	inactive
C=CCC[C@@H](Cc1ccc(F)cc1)C(=O)O[C@H](CNC(=O)[C@@H](CC=C)CC(=O)N[C@H](CO)Cc1ccccc1)c1ccccc1	inactive
N#CC1(C#N)[C@H](c2ccccc2)[C@@H]1C(N)=O	inactive
COCC(=O)Nc1ccc2c(c1)OC[C@@H](C)N(Cc1ccccc1OC)C[C@@H](C)[C@@H](OC)CN(C)C2=O	inactive
C[C@@H]1CN([C@@H](C)CO)C(=O)Cc2cc(NC(=O)Nc3ccc(C(F)(F)F)cc3)ccc2O[C@H]1CN(C)Cc1ccc(C(F)(F)F)cc1	active
CNC[C@H]1OCCCC[C@H](C)Oc2ccc(NC(=O)CCCN(C)C)cc2C(=O)N([C@H](C)CO)C[C@@H]1C	inactive
Cc1ccc(S(=O)(=O)Nc2ccc3c(c2)CC(=O)N([C@@H](C)CO)C[C@@H](C)[C@H](CN(C)Cc2ccc(Oc4ccccc4)cc2)O3)cc1	inactive
CO/N=C(\C(=O)N[C@@H]1C(=O)N2C(C(=O)O)=C(C)CS[C@H]12)c1csc(N)n1	inactive
COc1cccc(S(=O)(=O)N[C@H]2CC[C@@H](CCn3cc(-c4ccccc4OC)nn3)O[C@@H]2CO)c1	inactive
CC(=O)O[C@H]1C[C@@]2(C)[C@@H](C[C@@H](O)[C@@H]3[C@@]4(C)CC[C@@H](O)[C@@H](C)[C@@H]4CC[C@@]32C)/C1=C(/CCC=C(C)C)C(=O)O	inactive
C[C@@H]1CN([C@H](C)CO)C(=O)Cc2cc(NC(=O)C3CCCCC3)ccc2O[C@H]1CN(C)C(=O)Nc1ccc(C(F)(F)F)cc1	inactive
C[C@@H]1CN([C@H](C)CO)C(=O)c2cccc(NC(=O)c3ccc(-c4nccs4)cc3)c2O[C@H]1CN(C)Cc1ccc(C(F)(F)F)cc1	active
C[C@@H]1CN([C@H](C)CO)C(=O)Cc2cc(NC(=O)Nc3ccc(F)cc3)ccc2O[C@@H]1CN(C)Cc1ccc(Cl)c(Cl)c1	active
C[C@@H]1CCCCO[C@@H](CN(C)C(=O)CCC(F)(F)F)[C@H](C)CN([C@@H](C)CO)C(=O)c2cc(NS(=O)(=O)c3ccccc3)ccc2O1	inactive
CC1CC=CC=CC=CC=CC(OC2OC(C)C(O)C(N)C2O)CC2OC(O)(CC(O)CC3OC3C=CC(=O)O1)CC(O)C2C(=O)O (centres undefined)	inactive
C[C@@H]1CN([C@H](C)CO)C(=O)Cc2cc(NC(=O)Nc3ccc(C(F)(F)F)cc3)ccc2O[C@H]1CN(C)Cc1ccccc1	active
